RORg inh = qHTS for inhibitors of ROR gamma transcriptional activity; 310,000 compounds, 5.4% hits; Nuclear receptor ROR-gamma (Mus musculus), P51450; Drosophila S2 Gal4-RORgamma UAS-luciferase reporter, 20 h; AID 2551, 2010; Potency, µM (highest dose often 53.6 µM), without a hit: at the highest dose activity change, negative = inhibition, most hits filed as inhibitors; note: potency is the fitted concentration of half-maximal effect; % is set by controls: 0 for no effect and ±100 for the full control effect; nearly all actives have a fitted effect of over 60% in size
Target sequence (P51450 whole entry, looked up, the tested form may be a part): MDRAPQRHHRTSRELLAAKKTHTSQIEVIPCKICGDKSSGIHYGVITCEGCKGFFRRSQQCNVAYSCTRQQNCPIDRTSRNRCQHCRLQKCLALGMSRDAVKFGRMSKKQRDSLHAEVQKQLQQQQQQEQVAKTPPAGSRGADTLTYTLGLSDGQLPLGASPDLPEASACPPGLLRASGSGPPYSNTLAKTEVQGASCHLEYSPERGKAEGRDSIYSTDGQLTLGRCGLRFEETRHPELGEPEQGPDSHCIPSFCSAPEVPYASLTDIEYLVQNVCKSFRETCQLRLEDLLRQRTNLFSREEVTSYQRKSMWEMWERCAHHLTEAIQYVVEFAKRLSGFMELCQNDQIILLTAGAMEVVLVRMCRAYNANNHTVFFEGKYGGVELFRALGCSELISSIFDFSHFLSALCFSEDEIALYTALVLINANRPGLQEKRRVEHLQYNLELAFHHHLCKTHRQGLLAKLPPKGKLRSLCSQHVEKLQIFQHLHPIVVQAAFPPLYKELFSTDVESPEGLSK
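Stable Schneider cell line, Gal4 DNA-binding domain fused to ROR gamma, UAS-luciferase. Cmpd 1 hr RT → CuSO4 700 uM final → 20 hr RT → luciferase reagent 10 min → luminescence.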
BCR signal inh = qHTS Assay to Find Inhibitors of Chronic Active B-Cell Receptor Signaling | ABC-DLBCL IkBa-CBG/CBR reporter, luminescence ratio, 4 h | 340,000 compounds, 0.05% hits | Potency, µM (series often up to 46.1 µM), inactives show at the top dose activity change, negative = inhibition, most hits filed as inhibitors; active = well fitted inhibition curve with a large enough effect in the signal ratio, with a control signal flat, not every such curve was filed as active; inconclusive = small, poorly fitted or top-dose-only effect, or effect the other way, or a change in a side signal; the % refers to the signal ratio;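 note: potency is the fitted concentration of half-maximal effect; plate controls were basal doxycycline-induced cells for no effect and cells given 10 µM MG132 for full effect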
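TMD8 human ABC-DLBCL cells with doxycycline-inducible IκBα–green luciferase fusion and unfused red luciferase, in 0.5% FBS medium; compounds up to 46 uM, 4 h at 37C. Green/red luminescence ratio, filter-overlap corrected, fitted to concentration-response curves.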
Giardia kill = Small Molecules that selectively kill Giardia lamblia: qHTS; Giardia lamblia trophozoite viability; AID 540267, 2011; activity change, % at 7.66 µM, hits read low; 340,000 compounds, 0.15% hits; in the data active = activity change below about -80%; inconclusive = between about -30% and that limit;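 note: parasites exposed to compound for two days anaerobically before the ATP read; % is set by controls: 0 for no effect and ±100 for the full control effect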
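Giardia trophozoites, 100 cells per well, were exposed to compounds for 48 hrs at 37 deg C under anaerobic conditions; viability was then read as ATP content by bioluminescence after 15-30 min at room temperature.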
SW480 rereplic = A quantitative high throughput screen for small molecules that induce DNA re-replication in SW480 colon adenocarcinoma cells. Potency, µM (highest dose often 46.1 µM), inactives show at the top dose re-replication activation, actives largely listed as activators. SW480 DNA re-replication, Hoechst DNA content imaging, 48 h. AID 624297, 2012. 340,000 compounds, 1.8% hits; note: potency is the fitted concentration of half-maximal effect; % of control where 0% means no effect; nearly all actives have a fitted effect of over 55% in size
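Image-based DNA-content assay: after two days of treatment, nuclei were labelled with the DNA dye Hoechst and imaged, and hits were compounds raising the count of nuclei showing high fluorescence intensity.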
MCF10A rereplic = A quantitative high throughput screen for small molecules that induce DNA re-replication in MCF 10a normal breast cells; MCF 10A DNA re-replication, Hoechst nuclear intensity, 48 h; Potency, µM (top dose mostly 46.1 µM), for the others: top-dose activity, positive = re-replication, most hits filed as activators; 350,000 compounds, 2.9% hits; note: potency is the fitted concentration of half-maximal effect; % of control where 0% means no effect; nearly all actives have a fitted effect of over 50% in size
Gal4-VP16 FLuc = VP16 counterscreen qHTS for inhibitors of ROR gamma transcriptional activity | Drosophila S2 Gal4-VP16 UAS-luciferase, luminescence, 20 h | Potency, µM (doses to about 53.6 µM), inactives show top-dose activity, negative = inhibition, hits mostly inhibitors | 310,000 compounds, 3.5% hits;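 note: Gal4-VP16 expression switched on by copper sulfate through the metallothionein promoter; potency is the fitted concentration of half-maximal effect; % is set by controls: 0 for no effect and ±100 for the full control effect; nearly all actives have a fitted effect of over 50% in size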
An asterisk follows results filed as active; ? = inconclusive; · = no result given; [ ] = another dose, or the depositor's remark. Shown are actives, neighbours in structure and some others; about 8.3% of the full set was active somewhere. Unless noted, calls come from the whole dose curve; as a rule, active = well fitted curve in the direction sought with a large enough effect; inconclusive = small, poorly fitted or top-dose-only effect, or another doubt; inactive = no such curve, though single readings can be large; an effect the other way counts as inactive or inconclusive.

SMILES	RORg inh	BCR signal inh	Giardia kill	SW480 rereplic	MCF10A rereplic	Gal4-VP16 FLuc
COc1ccc(/C=N/NC(=S)Nc2ccccc2)cc1COc1ccc(Br)cc1	0.32µM*	0%	-14	8%	?	2.2µM*
CCc1ccc(/C=N/NC(=O)c2nnn(-c3nonc3N)c2C(C)C)cc1	5%	1%	-12	?	14%	-3%
CN(Cc1c(F)cccc1Cl)C(=O)c1ccc(NC(=O)CC2SC(N3CCCCC3)=NC2=O)cc1 (stereo not drawn)	·	1%	4	8%	-1%	·
Cc1ccc(CCNC(=O)CCn2nc(-c3ccc(Cl)cc3)ccc2=O)cc1	·	1%	·	·	·	·
CCC(C)Sc1cccc(-c2nc3ccc(Cl)cn3c2NCc2ccccc2)c1 (stereo not drawn)	·	19%	41	27%	?	·
O=C(CSc1nc2ccc(Nc3nc(N4CCCC4)nc(N4CCCC4)n3)cc2s1)NCc1ccco1	9%	13%	1	-9%	5.8µM*	9%
CCCCN(C1CCS(=O)(=O)C1)S(=O)(=O)c1ccc(OC)c(OC)c1 (stereo not drawn)	·	-2%	11	0%	-1%	·
Fc1ccc(Nc2nc(N3CCOCC3)nc(N3CCOCC3)n2)cc1Cl	-10%	-7%	35	18µM*	-1%	-1%
NS(=O)(=O)c1cc(C(=O)NCC2CCCCC2)ccc1Cl	19%	?	-27	-1%	5%	28%
CCCc1cc(C(=O)N/N=C/c2ccc(CC)s2)c2ccccc2n1	2.8µM*	?	7	21µM*	7.3µM*	6.3µM*
COCC(C)NC(=O)CCS(=O)(=O)c1nc(-c2ccc(OC)cc2)cc(C(F)(F)F)n1 (stereo not drawn)	2%[0.365 µM]	?	-12	9%	3.7µM*	·
Cc1cccc(NC(=O)N2CCC(C(=O)c3ccc(F)cc3)CC2)c1	18%	-11%	4	2.3µM*	0%	-12%
CC(O)CCC(=O)NNC(=S)Nc1ccccc1 (stereo not drawn)	-30%	0%	1	?	6%	0%
O=C(NC12CC3CC(CC(C3)C1)C2)c1ccc(-c2ccccc2Cl)o1	42%	?	-17	9%	16µM*	-25%
O=C(CSc1nc2ccccc2s1)N1N=C(c2cccs2)CC1c1ccc(F)cc1 (stereo not drawn)	-32%	0%	1	0%	16µM*	-25%
Nc1c(C(=O)Nc2ccccc2)sc2nc3c(c(-c4ccco4)c12)CCC3	32%	-2%	17	2%	?	-1%
COn1c(SC(C)C)nc2ccccc2c1=O	?	3%	-14	-14%	14%	5%
COC(=O)c1scc(S(=O)(=O)C(C)C)c1N/N=C(\C#N)C(=O)c1ccc(Cl)cc1	-30%	3%	11	0%	6%	?
CCOC(=O)C(=Cc1ccc(F)cc1)C(=O)OCC	10µM*	?	·	·	·	?
COc1ccc(OC)c(-c2cc(C3CCN(c4cc(Cl)nc(N)n4)CC3)[nH]n2)c1	28%	?	14	?	21µM*	-5%
O=C(c1ccc(Cn2cc(Br)cn2)cc1)N1CCN(c2ccccc2)CC1	19%	6%	8	15µM*	21µM*	6%
Clc1ccc(Nc2nc(NCCN3CCOCC3)nc(N3CCOCC3)n2)cc1	-4%	-22%	4	9.2µM*	?	-3%
CS(=O)(=O)N(Cc1nc(-c2ccc(F)cc2)no1)c1ccccc1Cl	·	?	11	-7%	16%	·
CN(C)C(=O)c1ccc(Nc2nc(-c3cccs3)nc3ccccc23)cc1	9%	3%	9	?	?	-7%
CCC(CC)C(=O)Nc1cccc(C(=O)N2CCCCCC2)c1	-15%	-3%	0	?	21µM*	8%
SMILES	RORg inh	BCR signal inh	Giardia kill	SW480 rereplic	MCF10A rereplic	Gal4-VP16 FLuc
COC(=O)c1ccc(NC(=O)c2nc(S(=O)(=O)Cc3cccc(C)c3)ncc2Cl)cc1	6.3µM*	?	9	?	11%	4.5µM*
COc1cccc(Sc2ccccc2/C=N/NC(N)=O)c1	-6%	-1%	-16	6.5µM*	?	7%
CCOC(=O)[C@H](Cc1ccc(O)cc1)NC(=O)c1ccccc1	1.4µM*	·	·	·	·	?
Cc1[nH]c(-c2ccccn2)nc(=S)c1Cl	10µM*	?	33	?	-1%	?
CCCCN(CCCC)C(=S)NC(=O)c1ccccc1Cl	0.71µM*	?	1	22%	0%	2µM*
COc1cc(OC)c(NC(=O)c2cncn2-c2ccc(F)cc2)cc1Cl	5%	0%	5	-13%	-20%	-2%
O=C(N/N=C(\CC(=O)c1cccs1)C(F)(F)F)c1ccncc1	-19%	?	-1	7.3µM*	?	-29%
CCOC(=O)c1cc([N+](=O)[O-])c([N+](=O)[O-])cc1NC(C)=O	5µM*	?	4	?	10µM*	3.2µM*
CC[C@H](C)[C@H](NC(=O)[C@H](Cc1ccc(O)cc1)NC(=O)[C@H](Cc1cnc[nH]1)NC(=O)[C@H](CCCNC(=N)N)NC(=O)[C@H](CC(C)C)NC(=O)[C@H](C)NC(=O)[C@H](CO)NC(=O)[C@H](Cc1ccc(O)cc1)NC(=O)[C@H](Cc1ccc(O)cc1)NC(=O)[C@H](CCCNC(=N)N)NC(=O)[C@H](C)NC(=O)[C@H](CC(C)C)NC(=O)[C@H](CC(=O)O)NC(=O)[C@H](CCC(=O)O)NC(=O)[C@H](C)NC(=O)[C@@H]1CCCN1C(=O)[C@H](C)NC(=O)[C@H](CC(=O)O)NC(=O)[C@H](CCC(=O)O)NC(=O)CNC(=O)[C@@H]1CCCN1C(=O)[C@H](CC(N)=O)NC(=O)[C@H](CC(=O)O)NC(=O)[C@@H]1CCCN1C(=O)[C@H](CCCCN)NC(=O)[C@H](CO)NC(=O)[C@@H]1CCCN1C(=O)[C@@H](N)Cc1ccc(O)cc1)C(=O)N[C@@H](CC(N)=O)C(=O)N[C@@H](CC(C)C)C(=O)N[C@H](C(=O)N[C@H](C(=O)N[C@@H](CCCNC(=N)N)C(=O)N[C@@H](CCC(N)=O)C(=O)N[C@@H](CCCNC(=N)N)C(=O)N[C@@H](Cc1ccc(O)cc1)C(N)=O)[C@@H](C)O)[C@@H](C)CC	10%	·	·	·	·	-4%
O=C(NCCCO)/C(=C/c1ccc(-c2cccc([N+](=O)[O-])c2)o1)NC(=O)c1ccccc1	6%	-19%	-5	-8%	1%	-5%
O=C(O)c1cc(-c2ccc(/C=N/NC(=S)Nc3ccccc3)o2)ccc1Cl	11µM*	?	-22	19%	11%	2%[10 µM]
CC(=O)SC1CC(=O)N(c2c(C)cccc2C)C1=O (stereo not drawn)	10µM*	?	-10	21%	?	?
O=C(NC(=S)N1CCCCC1CO)c1cccs1 (stereo not drawn)	·	?	19	9%	-1%	·

Compound activity (PubChem BioAssay)
